Assay results reported in PubChem BioAssay (NCI).
The panel holds about 79,000 compounds, 15% with a hit somewhere; the sample as a whole holds those more often. A number with no mark means an inactive call. No stated cut-off is given here; in the data, active means growth inhibition above about 70%; inactive means the rest.

Test: NCI Yeast Anticancer Drug Screen. Data for the rad50 strain (AID 155);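 further: 0% = growth of vehicle-only cultures of the same strain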
Details: S. cerevisiae rad50 strain growth inhibition; at 50.0 µM; stronger effect = higher value
Summary of the method: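 A DNA repair-deficient yeast mutant serves as the test organism; compound-induced growth inhibition is calculated against vehicle-treated cells.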

Going from `C[N+](C)(C)CC(=O)N/N=C(/C=C/c1ccccc1)CC1OC(=O)c2ccccc21` (configuration not stated) to `CC(=O)Nc1ccc(C(=O)NN2C(=O)C(Cl)C2c2ccccc2)cc1` (configuration not stated), the growth inhibition falls from -9.65% to -22.1%.

Going from `CC(C)(C)OC(=O)Cc1c[nH]c2ccccc12` to `COC(=O)CC1(O)C=C(C)C(=O)c2ccccc21` (configuration not stated), the growth inhibition rises from -38.2% to 4.9%.

Going from `CCOC(=O)c1noc(Oc2ccc(Cl)cc2Cl)n1` to `CNC(=O)Nc1ccc(Cl)cc1C(=O)O`, the growth inhibition falls from -13.9% to -26.2%.

Going from `CCN(CC)C(=O)N1C=CC(C)C=C1` to `CC(=O)NC1=C/C(=C/COC(C)=O)OC1=O`, the growth inhibition rises from -30.4% to 22.6%.

Going from `Cc1cc(C)c([N+](=O)[O-])cc1[N+](=O)[O-]` to `O=C(c1ccc(O)c(C(=O)O)c1)c1ccc(O)c(C(=O)O)c1`, the growth inhibition rises from 7.5% to 10.9%.

First: CC(=O)Nc1ccc(S(=O)(=O)NNC(=O)NNS(=O)(=O)c2ccc(NC(C)=O)cc2)cc1
Second: Nc1nc(N)c(N=Nc2ccc(S(=O)(=O)NC(=O)c3ccccc3)cc2)c(=O)[nH]1
The growth inhibition of the first is higher: -6.15% for the first, -8.4% for the second.

Compared with `N#CC(C#N)=CN1CCCCC1`, `COC(=O)/C(C#N)=C1\CCC(OC)N1` (configuration not stated) is higher in growth inhibition: -16.2% for the first, -4.25% for the second.

Compared with `C1CSC[C@H]2COC[C@@H](CSCCS1)S2`, `C=C1C(=C)C2C=CC1C1C3C(c4ccccn4)=NN=C(c4ccccn4)C3C21` (configuration not stated) is higher in growth inhibition: -0.5% for the first, 54.4% for the second.

`Nc1ccc(F)cc1C(F)(F)F` showed a growth inhibition of 6.65%.
